Calls of active or inactive are those of the source. Rule for the calls: active = hit-call score of the fitted dose curve at least 0.9, where 1 is the maximum; inactive = score below 0.9.
Tests used:
Details in all cases: mRNA level, 48 h; actives raise or lower the signal
[1] = read-out: Peroxisomal acyl-coenzyme A oxidase 1 (ACOX1) gene, ACOX1 (gene 51); experiment: LTEA_HepaRG_ACOX1: Life Technologies and Expression Analysis (LTEA) Assay for Peroxisomal acyl-coenzyme A oxidase 1 (ACOX1) gene using HepaRG (AID 2283467)
Summary of the method: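 HepaRG, 48 h chemical exposure, 8-pt half-log series from 100 uM top, 0.5% DMSO vehicle, duplicates. Readout: ACOX1 mRNA by Fluidigm qRT-PCR, housekeeping-normalized; bidirectional fit vs DMSO baseline.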

[2] = read-out: Alkaline Phosphatase, Placental (ALPP) gene, ALPP (gene 250); experiment: LTEA_HepaRG_ALPP: Life Technologies and Expression Analysis (LTEA) Assay for Alkaline Phosphatase, Placental (ALPP) gene using HepaRG (AID 2283468)
Summary of the method: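 HepaRG cells plated 48 h, then exposed in duplicate for 48 h in serum-free induction medium to 8-point half-log series from 100 uM in 0.5% DMSO. ALPP mRNA by TaqMan qRT-PCR, normalized to ACTB/GAPDH/POLR2A; bidirectional fit versus DMSO.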

[3] = read-out: Bcl-2 (BAD) gene, BAD (gene 572); experiment: LTEA_HepaRG_BAD: Life Technologies and Expression Analysis (LTEA) Assay for Bcl-2 (BAD) gene using HepaRG (AID 2283469)
Summary of the method: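 HepaRG, 48 h exposure, 8-pt half-log curve from 100 uM in 0.5% DMSO, duplicates. Readout: TaqMan qRT-PCR for BAD mRNA, housekeeping-normalised (ACTB/GAPDH/POLR2A); gain or loss fitted against DMSO baseline.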

[4] = read-out: Bcl-2 (BAX) gene, BAX (gene 581); experiment: LTEA_HepaRG_BAX: Life Technologies and Expression Analysis (LTEA) Assay for Bcl-2 (BAX) gene using HepaRG (AID 2283470)
Summary of the method: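 Gene expression measured by Fluidigm qRT-PCR with three housekeeping genes for normalisation. HepaRG cells, plated 48 h beforehand, treated 48 h at up to 100 uM (8-point, half-log) in 0.5% DMSO. Bidirectional fitting versus DMSO.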

[5] = read-out: adenosine kinase (ADK) gene, ADK (gene 132); experiment: LTEA_HepaRG_ADK: Life Technologies and Expression Analysis (LTEA) Assay for adenosine kinase (ADK) gene using HepaRG (AID 2283471)
Summary of the method: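 ADK expression quantified by qRT-PCR, normalised to three housekeeping genes, after 48 h exposure of HepaRG cells to eight concentrations (top 100 uM, half-log steps, duplicate, 0.5% DMSO). Up- or down-regulation fitted relative to vehicle.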

[6] = read-out: Alpha-fetoprotein (AFP) gene, AFP (gene 174); experiment: LTEA_HepaRG_AFP: Life Technologies and Expression Analysis (LTEA) Assay for Alpha-fetoprotein (AFP) gene using HepaRG (AID 2283472)
Summary of the method: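 AFP transcript measured by TaqMan qRT-PCR with three housekeeping genes for normalization, after 48 h chemical treatment of HepaRG cells (top 100 uM, half-log steps, 0.5% DMSO). Gain or loss fitted against vehicle.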

[7] = read-out: Apolipoprotein A-V (APOA5) gene, APOA5 (gene 116519); experiment: LTEA_HepaRG_APOA5: Life Technologies and Expression Analysis (LTEA) Assay for Apolipoprotein A-V (APOA5) gene using HepaRG (AID 2283474)
Summary of the method: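 Differentiated HepaRG cells in serum-free induction medium, exposed 48 h in duplicate to eight half-log concentrations topping at 100 uM (0.5% DMSO). APOA5 mRNA by Fluidigm TaqMan qRT-PCR, normalized to ACTB, GAPDH and POLR2A; bidirectional fit versus DMSO.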

[8] = read-out: Apoptosis regulator Bcl-2 (Homo sapiens) (UniProt P10415); experiment: LTEA_HepaRG_BCL2: Life Technologies and Expression Analysis (LTEA) Assay for Bcl-2 gene using HepaRG (AID 2283475)
Summary of the method: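 qRT-PCR of BCL2 transcript, normalized to three housekeeping genes (ACTB, GAPDH, POLR2A), after 48 h chemical exposure of HepaRG cells; concentrations top 100 uM with half-log dilutions, 0.5% DMSO vehicle, duplicates; changes up or down fitted relative to vehicle.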

[9] = read-out: Bcl-2 (BID) gene, BID (gene 637); experiment: LTEA_HepaRG_BID: Life Technologies and Expression Analysis (LTEA) Assay for Bcl-2 (BID) gene using HepaRG (AID 2283476)
Summary of the method: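 Duplicate 48 h treatments of HepaRG cells in serum-free induction medium spanned 100 uM downward in half-log steps, 0.5% DMSO. Transcript change quantified by qRT-PCR against three housekeeping genes, fitted up or down versus DMSO.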

[10] = read-out: Caspase-3 (Homo sapiens) (UniProt P42574); experiment: LTEA_HepaRG_CASP3: Life Technologies and Expression Analysis (LTEA) Assay for cysteine-aspartic acid protease (CASP3) using HepaRG (AID 2283477)
Summary of the method: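 Differentiated HepaRG cells, plated 48 h, were treated in duplicate in serum-free induction medium for 48 h with eight half-log concentrations up to 100 uM in 0.5% DMSO. CASP3 mRNA measured by qRT-PCR, normalized to ACTB, GAPDH, POLR2A.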

[11] = read-out: Cytochrome P450 (CYP24A1), CYP24A1 (gene 1591); experiment: LTEA_HepaRG_CYP24A1: Life Technologies and Expression Analysis (LTEA) Assay for Cytochrome P450 (CYP24A1) using HepaRG (AID 2283478)
Summary of the method: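 HepaRG cells plated 48 h, then exposed in duplicate in serum-free induction medium for 48 h to 8-point half-log series from 100 uM in 0.5% DMSO. CYP24A1 mRNA by Fluidigm qRT-PCR, normalized to ACTB, GAPDH, POLR2A; bidirectional fit versus DMSO.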

[12] = read-out: Cytochrome P450 (CYP1A2), CYP1A2 (gene 1544); experiment: LTEA_HepaRG_CYP1A2: Life Technologies and Expression Analysis (LTEA) Assay for Cytochrome P450 (CYP1A2) using HepaRG (AID 2283479)
Summary of the method: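 Differentiated human HepaRG cells in serum-free induction medium exposed 48 hours in duplicate to 8 half-log concentrations from 100 uM, 0.5% DMSO. CYP1A2 mRNA quantified by qRT-PCR, normalized to ACTB, GAPDH and POLR2A; bidirectional fitting versus DMSO.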

[13] = read-out: cysteine-aspartic acid protease (CASP8), CASP8 (gene 841); experiment: LTEA_HepaRG_CASP8: Life Technologies and Expression Analysis (LTEA) Assay for cysteine-aspartic acid protease (CASP8) using HepaRG (AID 2283480)
Summary of the method: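 qRT-PCR readout of CASP8 mRNA, normalized to three housekeeping genes, after 48 h chemical exposure of HepaRG cells; 8-point half-log series, top 100 uM, 0.5% DMSO vehicle. Bidirectional curve fitting against DMSO baseline.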

[14] = read-out: Cytochrome P450 (CYP2B6), CYP2B6 (gene 1555); experiment: LTEA_HepaRG_CYP2B6: Life Technologies and Expression Analysis (LTEA) Assay for Cytochrome P450 (CYP2B6) using HepaRG (AID 2283481)
Summary of the method: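 Differentiated human HepaRG cells in serum-free induction medium, dosed in duplicate for 48 h over 8 half-log concentrations topping at 100 uM (0.5% DMSO). CYP2B6 mRNA measured by TaqMan qRT-PCR, normalized to ACTB, GAPDH, POLR2A; bidirectional fit versus DMSO.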

[15] = read-out: Cytochrome P450 2C19 (Homo sapiens) (UniProt P33261); experiment: LTEA_HepaRG_CYP2C19: Life Technologies and Expression Analysis (LTEA) Assay for CYP2C19 using HepaRG (AID 2283482)
Summary of the method: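 Differentiated HepaRG cells in serum-free induction medium exposed 48 h in duplicate, 8 concentrations from 100 uM by half-log steps in 0.5% DMSO. CYP2C19 mRNA measured by TaqMan qRT-PCR, normalized to ACTB, GAPDH, POLR2A. Bidirectional fit versus DMSO.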

[16] = read-out: CYP2C8 (gene 1558); experiment: LTEA_HepaRG_CYP2C8: Life Technologies and Expression Analysis (LTEA) Assay for CYP2C8 using HepaRG (AID 2283483)
Summary of the method: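 HepaRG (human liver line), 48 h chemical exposure, 8-pt half-log series from 100 uM, 0.5% DMSO vehicle. Readout: CYP2C8 transcript by qRT-PCR, housekeeping-normalized. Bidirectional fit vs DMSO baseline.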

[17] = read-out: CYP2C9 (gene 1559); experiment: LTEA_HepaRG_CYP2C9: Life Technologies and Expression Analysis (LTEA) Assay for CYP2C9 using HepaRG (AID 2283484)
Summary of the method: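 HepaRG, 48 h dosing, 8-pt half-log series, top 100 uM, 0.5% DMSO vehicle. Read-out: CYP2C9 transcript by TaqMan qRT-PCR, housekeeping-normalized (ACTB/GAPDH/POLR2A). Gain or loss fitted vs DMSO baseline.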

[18] = read-out: CYP2E1 (gene 1571); experiment: LTEA_HepaRG_CYP2E1: Life Technologies and Expression Analysis (LTEA) Assay for CYP2E1 using HepaRG (AID 2283485)
Summary of the method: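 CYP2E1 transcript measured by Fluidigm qRT-PCR against three housekeeping genes in human HepaRG cells treated 48 h (top 100 uM, half-log steps, 0.5% DMSO vehicle). Gain or loss fitted relative to DMSO baseline.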

[19] = read-out: CYP4A11 (gene 1579); experiment: LTEA_HepaRG_CYP4A11: Life Technologies and Expression Analysis (LTEA) Assay for CYP4A11 using HepaRG (AID 2283486)
Summary of the method: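 Differentiated HepaRG cells, 48 h after plating, exposed in duplicate for 48 h to 8 half-log concentrations up to 100 uM in 0.5% DMSO in serum-free induction medium. CYP4A11 mRNA measured by TaqMan qRT-PCR, normalized to ACTB, GAPDH and POLR2A.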

[20] = read-out: Cytochrome P450 3A4 (Homo sapiens) (UniProt P08684); experiment: LTEA_HepaRG_CYP3A4: Life Technologies and Expression Analysis (LTEA) Assay for CYP3A4 using HepaRG (AID 2283487)
Summary of the method: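 Differentiated HepaRG cells, plated 48 h, then dosed 48 h in serum-free induction medium with 0.5% DMSO, 8 half-log concentrations up to 100 uM, duplicate. CYP3A4 mRNA by qRT-PCR, normalized to ACTB/GAPDH/POLR2A; bidirectional fit versus DMSO.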

Cytochrome P450 2C19 (Homo sapiens), sequence (P33261 whole entry, looked up): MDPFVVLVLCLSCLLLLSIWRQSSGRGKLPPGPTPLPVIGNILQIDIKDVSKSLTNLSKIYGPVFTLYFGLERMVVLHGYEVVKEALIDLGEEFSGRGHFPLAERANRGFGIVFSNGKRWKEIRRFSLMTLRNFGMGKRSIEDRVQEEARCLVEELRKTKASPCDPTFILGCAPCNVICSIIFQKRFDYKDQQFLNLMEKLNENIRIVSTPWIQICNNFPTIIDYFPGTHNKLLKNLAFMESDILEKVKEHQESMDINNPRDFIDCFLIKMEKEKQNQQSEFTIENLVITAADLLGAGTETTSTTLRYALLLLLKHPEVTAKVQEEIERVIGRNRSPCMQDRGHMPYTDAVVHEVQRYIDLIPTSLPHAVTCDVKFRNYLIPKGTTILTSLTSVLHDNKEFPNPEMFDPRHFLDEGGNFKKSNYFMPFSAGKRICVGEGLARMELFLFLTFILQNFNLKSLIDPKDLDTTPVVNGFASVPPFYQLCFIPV
Apoptosis regulator Bcl-2 (Homo sapiens), sequence (P10415 whole entry, looked up): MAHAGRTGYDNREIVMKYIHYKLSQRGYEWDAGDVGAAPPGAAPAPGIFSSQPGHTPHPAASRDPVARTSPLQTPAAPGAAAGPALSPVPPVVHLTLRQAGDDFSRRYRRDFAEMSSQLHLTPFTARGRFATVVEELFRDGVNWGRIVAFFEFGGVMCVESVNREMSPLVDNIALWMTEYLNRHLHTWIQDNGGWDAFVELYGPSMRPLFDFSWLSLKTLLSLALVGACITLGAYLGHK
Caspase-3 (Homo sapiens), sequence (P42574 whole entry, looked up): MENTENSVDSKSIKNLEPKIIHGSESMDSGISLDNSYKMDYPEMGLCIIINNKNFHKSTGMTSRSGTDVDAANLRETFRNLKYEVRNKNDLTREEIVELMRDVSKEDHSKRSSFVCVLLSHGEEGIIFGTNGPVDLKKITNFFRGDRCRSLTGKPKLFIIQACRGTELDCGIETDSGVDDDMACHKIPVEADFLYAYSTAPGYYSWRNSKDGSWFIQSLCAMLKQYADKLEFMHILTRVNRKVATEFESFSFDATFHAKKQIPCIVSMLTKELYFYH
Cytochrome P450 3A4 (Homo sapiens), sequence (P08684 whole entry, looked up): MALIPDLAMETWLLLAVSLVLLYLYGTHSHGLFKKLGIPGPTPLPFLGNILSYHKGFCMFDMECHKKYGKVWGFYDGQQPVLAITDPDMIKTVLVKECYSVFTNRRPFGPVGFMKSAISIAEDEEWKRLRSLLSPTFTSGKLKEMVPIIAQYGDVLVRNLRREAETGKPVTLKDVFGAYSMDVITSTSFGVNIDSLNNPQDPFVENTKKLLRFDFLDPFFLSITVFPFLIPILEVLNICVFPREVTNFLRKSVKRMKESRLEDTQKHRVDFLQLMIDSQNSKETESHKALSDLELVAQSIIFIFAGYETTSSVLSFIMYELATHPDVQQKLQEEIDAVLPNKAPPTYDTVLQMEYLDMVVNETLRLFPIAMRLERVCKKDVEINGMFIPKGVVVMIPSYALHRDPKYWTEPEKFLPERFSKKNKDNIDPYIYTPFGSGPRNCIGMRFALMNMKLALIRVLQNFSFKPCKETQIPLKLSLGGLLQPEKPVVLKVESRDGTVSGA

## CC(C)(OO)c1ccccc1
[1]
  outcome: inactive
[2]
  outcome: inactive
[3]
  outcome: inactive
[4]
  outcome: inactive
[5]
  outcome: inactive
[6]
  outcome: inactive
[7]
  outcome: inactive
[8]
  outcome: inactive
[9]
  outcome: inactive
[10]
  outcome: inactive
[11]
  outcome: inactive
[12]
  AC50: 50 µM (active)
[13]
  outcome: inactive
[14]
  AC50: 22.9 µM (active)
[15]
  outcome: inactive
[16]
  outcome: inactive
[17]
  outcome: inactive
[18]
  outcome: inactive
[19]
  outcome: inactive
[20]
  outcome: inactive

## O=[N+]([O-])c1ccc(O)c([N+](=O)[O-])c1
[1]
  AC50: 13.3 µM (active)
[2]
  outcome: inactive
[3]
  outcome: inactive
[4]
  outcome: inactive
[5]
  AC50: 13.3 µM (active)
[6]
  AC50: 24.2 µM (active)
[7]
  AC50: 25.3 µM (active)
[8]
  AC50: 12.1 µM (active)
[9]
  AC50: 12.9 µM (active)
[10]
  AC50: 7 µM (active)
[11]
  outcome: inactive
[12]
  AC50: 17.2 µM (active)
[13]
  AC50: 22.3 µM (active)
[14]
  AC50: 16 µM (active)
[15]
  AC50: 19.5 µM (active)
[16]
  AC50: 40.1 µM (active)
[17]
  AC50: 21.8 µM (active)
[18]
  AC50: 20.5 µM (active)
[19]
  AC50: 31.5 µM (active)
[20]
  AC50: 22.2 µM (active)

## O=C(O)C(F)(F)C(F)(F)C(F)(F)C(F)(F)C(F)(F)C(F)(F)F
[1]
  outcome: inactive
[2]
  outcome: inactive
[3]
  outcome: inactive
[4]
  outcome: inactive
[5]
  outcome: inactive
[6]
  outcome: inactive
[7]
  outcome: inactive
[8]
  outcome: inactive
[9]
  outcome: inactive
[10]
  outcome: inactive
[11]
  outcome: inactive
[12]
  outcome: inactive
[13]
  outcome: inactive
[14]
  AC50: 24.9 µM (active)
[15]
  AC50: 0.576 µM (active)
[16]
  outcome: inactive
[17]
  outcome: inactive
[18]
  outcome: inactive
[19]
  AC50: 18.6 µM (active)
[20]
  outcome: inactive

## CCC(=O)C(CC(C)N(C)C)(c1ccccc1)c1ccccc1 (centres undefined)
[1]
  outcome: inactive
[2]
  outcome: inactive
[3]
  outcome: inactive
[4]
  outcome: inactive
[5]
  outcome: inactive
[6]
  AC50: 36.2 µM (active)
[7]
  outcome: inactive
[8]
  outcome: inactive
[9]
  outcome: inactive
[10]
  outcome: inactive
[11]
  outcome: inactive
[12]
  AC50: 36.2 µM (active)
[13]
  outcome: inactive
[14]
  AC50: 2.41 µM (active)
[15]
  AC50: 10.1 µM (active)
[16]
  outcome: inactive
[17]
  outcome: inactive
[18]
  AC50: 36.2 µM (active)
[19]
  outcome: inactive
